Article PMC4552634, “A New Set of Chemical Starting Points with Plasmodium falciparum Transmission-Blocking Potential for Antimalarial Drug Discovery” (PLoS ONE, 2015)
Read-outs that look alike come from different tables or passages of the source. In all, about 13,000 compounds went through this assay and about 3,200 (25%) showed an effect of 50% or more. Some of the results follow.

Test system: P. falciparum stage V gametocytes
Set-up: BacTiter-Glo ATP luminescence viability of purified stage V gametocytes in 384-well plates, per cent inhibition versus DMSO
Settings: 48 h, 5 µM, inhibitor

SMILES	% Inhibition [%]	% Inhibition (% Inhibition) [%]
N#Cc1cccc(C(=O)Nc2cccc(-c3ccc(C(=O)NCCCN4CCOCC4)cc3)c2)c1 [TCMDC-133694]	-17.34	–
O=C(NCCCCN1CCC(C(c2ccccc2)c2ccccc2)CC1)c1ccc(NC(=O)c2ccc(Cl)cc2)cc1 [TCMDC-138332]	-3.792	–
CCN(CCCN1CCCCC1)c1cc(C)nc(Nc2cc(Br)ccc2C)n1 [TCMDC-132432]	22.76	–
COc1cc(C(=O)Nc2cccc(-c3cn4cccc(C)c4n3)c2)cc(OC)c1OC [TCMDC-123644]	23.2	–
N=c1n(CCN2CCCCC2)c2ccccc2n1CC(O)c1ccc(Cl)c(Cl)c1 (stereo not drawn) [TCMDC-124064]	91.16	–
Fc1ccccc1-c1cc(Nc2ccncc2)nc(-c2cccnc2)n1 [TCMDC-125415]	17.65	–
S=C(NCC1CCCCC1)NC1CCC(CN2CCC(c3c[nH]c4ccccc34)CC2)CC1 (centres unmarked) [TCMDC-140181]	104.2	–
N#Cc1ccc(Cn2ccc3c4c(N)nc(N)nc4ccc32)cc1 [TCMDC-137820]	103.8	–
Cc1cnc(C(=O)Nc2ccc(-c3cccc(-c4nc5ccccc5[nH]4)c3)cc2)cn1 [TCMDC-137026]	-17.4	–
COc1ccc2nccc([C@@H](O)CN3CCC(NCc4nc5c(cc4Cl)SCC(=O)N5)C(F)C3)c2c1 (some centres unmarked) [TCMDC-141679]	–	-19.09
Cc1cc2c(cc1C(F)(F)F)N(C(=O)Nc1ccc(OCCN(C)C)c(C(F)(F)F)c1)CC2 [TCMDC-139850]	18.6	–
Cc1sc(CNCCCNc2cc(=O)c3ccccc3[nH]2)c(I)c1C [TCMDC-140907]	-22.52	–
O=C(Nc1cc(Cl)c(Cl)cc1NC(=O)c1cccc(-c2ccccc2)c1O)c1cccc(-c2ccccc2)c1O [TCMDC-139548]	45.99	–
O=C(/C=C/c1ccc(Cl)c(Cl)c1)N1CCC(C(O)CN2CCC(c3c[nH]c4ccccc34)CC2)CC1 (stereo not drawn) [TCMDC-134171]	19.99	–
O=C(/C=C/c1ccc([N+](=O)[O-])cc1)N1CCC(NS(=O)(=O)c2cccc(C(F)(F)F)c2)CC1 [TCMDC-139443]	-15.57	–
O=c1cc(NCCC(CNCCc2ccccc2)NCc2cc(Br)cc(Br)c2)[nH]c2ccccc12 (stereo not drawn) [TCMDC-140344]	98.47	–

SMILES	% Inhibition [%]	% Inhibition (% Inhibition) [%]
Cc1sc2nc(CSc3ccccc3)nc(N3CCN(CC(=O)NC4CC4)CC3)c2c1C [TCMDC-125266]	47.29	–
Cn1c(Nc2cc(C(C)(C)C)on2)nc2cc(Nc3ccnc(Nc4cccc(CS(C)(=O)=O)c4)n3)ccc21 [TCMDC-141893]	24.31	–
CCOc1ccc2nc(C)cc(NN=Cc3ccc(Cl)cc3)c2c1 [TCMDC-142091]	100.1	–
Cc1cc(Cl)ccc1N(Cc1ccccc1)c1ccnc(Cl)n1 [TCMDC-138722]	-10.33	–
CC1(C)N=C(N)N=C(N)N1c1cccc(I)c1 [TCMDC-138037]	-1.195	–
CC(=O)Nc1cccc(C(=O)Nc2ccc(-c3ccc(-c4nc5cccc(C)c5[nH]4)s3)cc2)c1 [TCMDC-132143]	-2.133	–
O=C(Nc1ccc(Cl)c(C(F)(F)F)c1)c1ccc(C(=O)Nc2ccc(Cl)c(C(F)(F)F)c2)cc1 [TCMDC-125581]	-42.79	–
O=C(/C=C/c1ccc(Cl)c(Cl)c1)NCCCCCN1CCCN(C(=O)Nc2cccc(C(F)(F)F)c2)CC1 [TCMDC-135758]	79.21	–
Cc1nc2nc(N)nc(N)c2c(C)c1Cc1ccc(C#N)cc1 [TCMDC-137653]	-12.58	–
COc1cccc(-c2nn(C)c3sc(C(=O)NCCN4CCN(c5ccccc5F)CC4)cc23)c1 [TCMDC-123585]	-24.43	–
CCCNCc1ccc(-c2ccc(CN(CCOC)C(=O)CC3CCCC3=O)cc2)nc1 (stereo not drawn) [TCMDC-141532]	3.565	–
CCc1ccc(OCCCON2C(N)=NC(N)=NC2(C)C)cc1 [TCMDC-131321]	2.956	–
CC1(C)N=C(N)N=C(N)N1OCCCCOc1ccc(Cl)cc1C1CCCCC1 [TCMDC-131659]	106.8	–
Cc1ccc(C)c(S(=O)(=O)Nc2ccc(Br)cc2C(=O)Nc2cccc(C(F)(F)F)c2)c1 [TCMDC-141482]	10.24	–
O=C(NC1CC1)c1ccc(N2CCC(Cc3ccccc3)CC2)nc1 [TCMDC-134591]	24.62	–
Cc1nccn1CCNC(=O)CN1CCC2(CCC1=O)CC(=O)c1ccccc1O2 (stereo not drawn) [TCMDC-125379]	-42.89	–
